High-throughput results deposited in PubChem by The Scripps Research Institute Molecular Screening Center.
This is a sample that favours compounds with a hit; in the whole collection about 0.9% have one here.
SRC1 TRFRET art: flags TR-FRET format artefacts in PPARgamma SRC-1 recruitment agonist screen; TR-FRET detection artefact counter-screen, emission ratio; active compounds read high; TR-FRET ratio at 8 µM; 99,000 tested, 0.34% active; AID 1051; in the data active means TR-FRET ratio above about 2300
SRC2 TRFRET art: TR-FRET artefact, counter-screen to PPARgamma/SRC-2 agonist assay; active compounds read high; 200,000 tested, 0.4% active; TR-FRET ratio at 8 µM; in the data active means TR-FRET ratio above about 2000
SRC3 TRFRET art: TR-FRET artefact, counter-screen to PPARgamma/SRC-3 agonist assay; PPARgamma/SRC-3 format; active compounds read high; TR-FRET ratio at 8 µM; 99,000 tested, 0.39% active; AID 1048; in the data active means TR-FRET ratio above about 2000
PPARg SRC-1 ag: PPARgamma-driven SRC-1 recruitment agonism; PPARgamma-SRC-1 coactivator recruitment biochemical assay; 200,000 tested, 0.41% active; activation, % at 8 µM; in the data active means activation above about 19%;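 further: 0% = DMSO and 100% = reference agonist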
Target sequence (P37231 whole entry, looked up): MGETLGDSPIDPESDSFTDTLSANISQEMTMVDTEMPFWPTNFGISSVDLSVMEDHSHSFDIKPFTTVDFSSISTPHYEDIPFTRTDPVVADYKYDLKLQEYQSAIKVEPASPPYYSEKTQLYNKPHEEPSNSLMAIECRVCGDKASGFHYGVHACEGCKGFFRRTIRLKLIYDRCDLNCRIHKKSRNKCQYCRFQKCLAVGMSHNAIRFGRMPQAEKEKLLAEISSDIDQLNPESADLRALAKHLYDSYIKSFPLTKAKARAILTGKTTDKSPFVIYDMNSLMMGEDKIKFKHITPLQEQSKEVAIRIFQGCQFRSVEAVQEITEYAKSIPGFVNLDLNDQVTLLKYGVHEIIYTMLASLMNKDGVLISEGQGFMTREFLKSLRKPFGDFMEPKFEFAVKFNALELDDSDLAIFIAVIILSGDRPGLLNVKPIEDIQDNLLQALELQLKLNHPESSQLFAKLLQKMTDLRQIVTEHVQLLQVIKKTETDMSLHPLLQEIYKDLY
PPARg SRC-3 ag: PPARgamma-driven SRC-3 recruitment agonism; P37231; 200,000 tested, 0.26% active; biochemical PPARgamma/SRC-3 coactivator recruitment assay; activation, % at 8 µM; in the data active means activation above about 23%;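 further: 0% = DMSO and 100% = reference agonist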
PPARg SRC2 recr: agonists of SRC-2 recruitment by human PPARgamma; P37231; PPARgamma LBD-SRC-2 recruitment, biochemical; activation, % at 8 µM; 200,000 tested, 0.34% active; AID 1032;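 further: 0% = vehicle and 100% = reference agonist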
PPARg SRC2 ag: confirmation of agonists of SRC-2 recruitment by human PPARgamma | AID 1297 | activation, % at 8 µM | 790 tested, 52% active | shares compounds with PPARg SRC-3 ag | biochemical SRC-2 recruitment by PPARgamma;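 further: 0% = vehicle alone and 100% = reference agonist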
PPARg SRC1 ag: confirmation of agonists of SRC-1 recruitment by human PPARgamma; PPARgamma–SRC-1 coactivator recruitment biochemical assay; activation, % at 8 µM; shares compounds with PPARg SRC-3 ag; 790 tested, 43% active; AID 1300; in the data active means activation above about 20%;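 further: 0% = vehicle wells and 100% = reference agonist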
PPARg SRC3 ag: confirmation of agonists of SRC-3 recruitment by human PPARgamma; shares compounds with PPARg SRC-3 ag; biochemical PPARgamma-SRC-3 coactivator recruitment, agonist mode; activation, % at 8 µM; 790 tested, 29% active; in the data active means activation above about 24%;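 further: 0% = vehicle wells and 100% = reference agonist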
Starred values were filed as active, the others as inactive; / = no result shown. Unless noted, no stated cut-off is given here; in the data, active means activation above about 22%; inactive means the rest.

SMILES	SRC1 TRFRET art	SRC2 TRFRET art	SRC3 TRFRET art	PPARg SRC-1 ag	PPARg SRC-3 ag	PPARg SRC2 recr	PPARg SRC2 ag	PPARg SRC1 ag	PPARg SRC3 ag
COc1ccccc1C1=NN(C(=S)Nc2ccccc2)C(c2ccco2)C1 (stereo unspecified)	/	1731	/	19.1*	22.6	18.8	22.1*	18.8	13.1
CCOCCCn1c(SCC(=O)NCc2ccc3c(c2)OCO3)nc2ccccc2c1=O	1990	1620	1553	9.7	4.6	-0.8	/	/	/
C#CCn1cc(/C=N/Nc2nc3ccccc3[nH]2)c2ccccc21	2389*	1820	1807	14.8	12.8	29.9*	7.1	11.0	7.6
N/C(=N\OC(=O)COc1ccc(Br)cc1)c1cccnc1	1675	1617	1430	7.6	3.2	-0.9	/	/	/
CCOC(=O)C1CCN(S(=O)(=O)c2c(C)n[nH]c2C)CC1	/	1440	/	3.8	11.6	2.6	/	/	/
Oc1ccccc1CNc1ccc2c(c1)OCCO2	2053	1679	1582	20.6*	7.0	11.5	5.1	2.7	3.2
Cc1cc(-c2ccc(Br)s2)nc(-n2cccc2)n1	2540*	2162*	2617*	25.8*	23.7*	24.8*	42.1*	28.5*	25.7*
COC(=O)c1sc(NC(=O)CSc2nnc(C(C)C)n2C)nc1C	/	1715	/	19.1*	10.1	14.1	-0.5	-0.1	0.3
Cc1nn(C(C)C(=O)N2CCOCC2)c(C)c1[N+](=O)[O-] (stereo unspecified)	1908	1269	1613	-4.7	3.0	-2.1	/	/	/
CN(C)c1ccc(N/C=C/C(=O)c2ccco2)cc1	/	1727	/	5.0	14.7	24.0*	10.3	8.8	7.4
Nc1cc(Oc2ccc(F)cc2F)cc([N+](=O)[O-])c1	1779	1478	1424	-6.0	-3.0	0.7	/	/	/
C=CCn1c(NC(C)c2cc(Cl)ccc2O)nc2ccccc21 (stereo unspecified)	/	1650	/	41.0*	28.1*	27.1*	19.0	31.8*	31.5*
CCOC(=O)c1c(-n2cccc2)sc2c1CCCC2=O	1806	1621	1762	10.8	5.6	3.1	/	/	/
N#Cc1cc2c(nc1SCc1ccccc1)CCCC2	2031	1574	1643	7.0	1.1	2.3	/	/	/
S=C(c1ccc(-c2cccc(Cl)c2)o1)N1CCOCC1	1854	1576	1464	-2.3	1.3	21.3	/	/	/
CCOC(=O)c1cnc2c(C(F)(F)F)cccc2c1N1CCOCC1	/	1583	/	-9.0	-3.0	-0.8	/	/	/
O=C(Nc1cccc(NC(=O)c2ccc(Br)o2)n1)c1ccc(Br)o1	/	1847	/	19.1*	12.3	14.4	5.7	3.2	2.0
CCOC(=O)c1sc(NC(=O)CSc2nnc(C(C)C)n2C)nc1C	/	1699	/	3.4	12.9	1.2	/	/	/
Cc1nnc(SCC(=O)Nc2ccc3c(c2)OCO3)n(N)c1=O	1864	1554	1519	5.0	3.0	-0.3	/	/	/
O=C(C1=C(O)C(=O)N(CCCN2CCOCC2)C1c1ccncc1)c1cc2ccccc2o1 (stereo unspecified)	2425*	1889	2068*	22.7*	6.9	21.0	24.8*	16.3	16.0
COC(=O)c1ccc(CSc2ncnc3c2oc2ccccc23)o1	/	1972*	/	56.4*	50.4*	28.6*	44.0*	28.5*	30.5*
O=C(CSc1ncnc2c1oc1ccccc12)Nc1ccccc1F	/	1545	/	33.1*	26.9*	12.7	36.7*	28.9*	23.5
CCN(CC)c1ccc(NC(=O)/C=C/c2cc(Br)ccc2OC)cc1	/	1525	/	23.8*	12.8	17.3	1.3	4.0	3.1
COC(=O)c1sccc1-n1cccc1C(=O)C(=O)N1CCOCC1	1557	1570	1326	-4.7	-0.8	-4.7	/	/	/
Cc1ccc(C(=O)C2=C(O)C(=O)N(CCCn3ccnc3)C2c2ccc(OC(C)C)cc2)o1 (stereo unspecified)	/	2124*	/	14.0	25.9*	28.2*	9.9	6.0	7.3
SMILES	SRC1 TRFRET art	SRC2 TRFRET art	SRC3 TRFRET art	PPARg SRC-1 ag	PPARg SRC-3 ag	PPARg SRC2 recr	PPARg SRC2 ag	PPARg SRC1 ag	PPARg SRC3 ag
Oc1ccc(N=Cc2ccc(-c3cccs3)s2)cc1	/	1957	/	37.0*	24.1	26.2*	52.7*	46.3*	30.1*
CN(C)c1ccc(N/C=C/C(=O)c2ccc(F)cc2)cc1	/	1739	/	7.7	26.5*	21.0	8.5	4.9	5.7
Cc1ccc(S(=O)(=O)Nc2ccc(Cl)cc2C(=O)c2ccc(F)cc2)cc1	1920	1660	1716	7.9	7.5	4.4	/	/	/
Cc1ccc(C2C(C(=O)c3cccs3)=C(O)C(=O)N2c2nnc(C)s2)cc1 (stereo unspecified)	2419*	2089*	2078*	22.9*	6.8	12.3	19.9	17.5	13.7
COc1ccc2nc(SCc3cccnc3)c(C#N)cc2c1	/	1517	/	82.6*	69.2*	9.4	53.0*	42.0*	33.1*
Cc1c2cc(O)c(=O)cc-2oc2cc(O)c(O)cc12	/	1651	/	6.3	27.2*	16.1	7.3	6.7	5.9
O=C(CSc1ncnc2c1oc1ccccc12)Nc1cccc(C(F)(F)F)c1	/	2069*	/	20.8*	29.0*	35.3*	30.2*	20.2*	17.9
COc1ccc(C2C(C(=O)c3ccco3)=C(O)C(=O)N2c2nnc(C)s2)cc1 (stereo unspecified)	2503*	2089*	2261*	25.4*	20.8	17.6	30.9*	25.0*	16.7
COc1ccc(/C=N/NC(=O)c2ccc(Br)cc2)c(OC)c1	1927	1660	1546	10.8	6.8	12.3	/	/	/
Cc1ccc(C(=O)CSc2nc(-c3ccccc3)ccc2C#N)cc1	2016	1714	1806	9.1	0.8	5.3	/	/	/
CCC1=NN2C(=N)/C(=C\c3cccn3-c3cccc(Cl)c3)C(=O)N=C2S1	1886	1702	1603	11.9	27.6*	6.5	7.4	9.7	12.7
Cc1cccc(-c2noc(-c3cc4ccccc4oc3=O)n2)c1	/	1307	/	0.1	-5.9	3.2	/	/	/
Cc1c(Nc2scc(-c3ccccc3)[n+]2-c2ccccc2)c(=O)n(-c2ccccc2)n1C	1586	1361	1624	-2.2	-4.6	-4.3	/	/	/
COc1ccc(-c2oc3ncn4nc(Cc5ccccc5)nc4c3c2-c2ccc(OC)cc2)cc1	/	4122*	/	83.5*	3.9	69.1*	6.2	3.8	3.7
Nc1ccc(O)c2c1C(=O)c1ccccc1C2=O	2546*	2073*	2307*	24.3*	21.4	31.5*	17.4	11.0	9.6
CCOC(=O)NC(=O)C(/C=N/c1sccc1C(=O)OC)=C(\C)O	1551	1426	1504	2.0	-1.5	-1.7	/	/	/
COc1ccc(C2C(C(C)=O)=C(O)C(=O)N2c2nccs2)cc1OC (stereo unspecified)	2238	1460	1778	10.7	1.1	5.0	/	/	/
Cc1cc(C)c(S(=O)(=O)Nc2c(C)[nH]c(=O)[nH]c2=O)c(C)c1	/	1492	/	6.0	1.3	5.5	/	/	/
Cc1cccc(NC(=O)CNC(=O)COc2ccc(C(=O)c3ccc(F)cc3)cc2)c1C	1970	1480	1628	2.9	3.5	1.3	/	/	/
